Compounds without any hit were thinned out: in the full panel of roughly 83,000, 20% have a hit.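 Single-dose data. Exposure time 48 hours. Values below 10 considered active.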 Activity calls are given as the source filed them.
Key:
Assay in all cases: NCI-60 one-dose screen, 48 h (100 = growth as untreated, 0 = no growth, -100 = all killed)
Conditions in all cases: 10 µM unless noted
NCI-H23 lung = tested on: NCI-H23 lung
NCI-H226 lung = tested on: NCI-H226 lung
NCI-H322M lung = tested on: NCI-H322M lung
HOP-62 NSCLC = tested on: HOP-62 NSCLC
NCI-H460 lung = tested on: NCI-H460 lung
HOP-92 NSCLC = tested on: HOP-92 NSCLC
NCI-H522 lung = tested on: NCI-H522 lung
A549/ATCC NSCLC = tested on: A549/ATCC NSCLC
786-0 renal = tested on: 786-0 renal
COLO 205 colon = tested on: COLO 205 colon

Measured: growth

C[N+](C)(C)Cc1cc(Cl)ccc1O
inactive: NCI-H23 lung 97.7% | NCI-H226 lung 98.6% | NCI-H322M lung 87.3% | HOP-62 NSCLC 101% | NCI-H460 lung 110% | HOP-92 NSCLC 93.2% | NCI-H522 lung 80.6% | A549/ATCC NSCLC 94.6% | 786-0 renal 100% | COLO 205 colon 107%

CC[C@H](C)[C@@H]1OC(=O)C(C)(C)[C@H](O)[C@H](Cc2ccccc2)OC(=O)[C@H](C(C)C)OC(=O)[C@@H](NC(=O)c2cccc(NC=O)c2O)[C@@H](C)OC1=O
inactive: NCI-H23 lung 36.4% | NCI-H226 lung 51.2% | NCI-H322M lung 78.9% | HOP-62 NSCLC 45% | NCI-H460 lung 19% | HOP-92 NSCLC 68% | NCI-H522 lung 38.9% | A549/ATCC NSCLC 49.5% | 786-0 renal 64.5% | COLO 205 colon 43.6%

c1cnc2[nH]cc(-c3csc(-c4cn(CCCCN5CCCCC5)c5ccccc45)n3)c2c1
inactive: NCI-H23 lung 95.2% | NCI-H226 lung 95.3% | NCI-H322M lung 87.4% | HOP-62 NSCLC 82.4% | NCI-H460 lung 76.3% | HOP-92 NSCLC 48.3% | NCI-H522 lung 98.5% | A549/ATCC NSCLC 83.6% | 786-0 renal 80.7%
active: COLO 205 colon 6.47%

[Cl][Hg][c]1cc(Br)cc(Br)c1
inactive: NCI-H23 lung 61.8% | NCI-H226 lung 99.9% | NCI-H322M lung 80% | HOP-62 NSCLC 31.7% | NCI-H460 lung 32.2% | HOP-92 NSCLC 11.2% | A549/ATCC NSCLC 68% | 786-0 renal 26.3% | COLO 205 colon 91%
active: NCI-H522 lung -30.4%

O=C1CC2(CC3(Cl)C(Cl)=C(Cl)C2(Cl)C3(Cl)Cl)C(=O)O1 (stereo not given)
inactive: NCI-H23 lung 96.8% | NCI-H226 lung 110% | NCI-H322M lung 99.3% | HOP-62 NSCLC 91.6% | NCI-H460 lung 112% | HOP-92 NSCLC 107% | NCI-H522 lung 102% | A549/ATCC NSCLC 105% | 786-0 renal 96.3% | COLO 205 colon 126%

CC1=C([Te]c2ccc(O)cc2)C(=O)c2ccccc2C1=O
active: NCI-H23 lung -19.6% | NCI-H226 lung -35.4% | HOP-62 NSCLC -25.2% | NCI-H460 lung -27.6% | HOP-92 NSCLC -56.5% | NCI-H522 lung 0.775% | A549/ATCC NSCLC 6.97% | 786-0 renal -1.41% | COLO 205 colon -88.5%
inactive: NCI-H322M lung 22.3%

O=P1(NCCCl)OCCCN1CCCl (stereo not given)
inactive: NCI-H23 lung 107% | NCI-H226 lung 109% | NCI-H322M lung 106% | HOP-62 NSCLC 108% | NCI-H460 lung 109% | HOP-92 NSCLC 97.4% | NCI-H522 lung 99.5% | A549/ATCC NSCLC 121% | 786-0 renal 93.5% | COLO 205 colon 112%

COc1ccc(S(=O)(=O)N(Cc2ccc3c(c2)C=CC(C)(C)O3)c2ccccc2)cc1OC
inactive: NCI-H23 lung 47.6% | NCI-H226 lung 55.4% | NCI-H322M lung 102% | HOP-62 NSCLC 87.1% | NCI-H460 lung 76.7% | HOP-92 NSCLC 88.2% | NCI-H522 lung 61.5% | A549/ATCC NSCLC 79.1% | 786-0 renal 87.1% | COLO 205 colon 64.7%

ClC1=C(Cl)C(Cl)(C2(Cl)C(Cl)=C(Cl)C(Cl)=C2Cl)C(Cl)=C1Cl
active: NCI-H23 lung -14.4% | NCI-H226 lung -81.5% | HOP-92 NSCLC -63.5% | NCI-H522 lung -68.2% | 786-0 renal -66.4% | COLO 205 colon -68.6%
inactive: NCI-H322M lung 98.3% | HOP-62 NSCLC 60.4% | NCI-H460 lung 67.6% | A549/ATCC NSCLC 45%

CCC[CH2][Sn]([CH2]CCC)([CH2]CCC)[O]c1ccc(Cl)cc1Cl
active: NCI-H23 lung -87.2% | NCI-H226 lung -86.5% | NCI-H322M lung -80.1% | HOP-62 NSCLC -91.7% | NCI-H460 lung -84.8% | HOP-92 NSCLC -84.9% | NCI-H522 lung -90.1% | A549/ATCC NSCLC -82% | 786-0 renal -93.8% | COLO 205 colon -75.2%

Cc1ccccc1NC(=NCCCN1CC1)Nc1ccccc1C
inactive: NCI-H23 lung 97.7% | NCI-H226 lung 83.1% | NCI-H322M lung 97.6% | HOP-62 NSCLC 119% | NCI-H460 lung 81.7% | HOP-92 NSCLC 77.2% | NCI-H522 lung 84.9% | A549/ATCC NSCLC 86.4% | 786-0 renal 100% | COLO 205 colon 102%

CNC(=O)Oc1ccc2c(c1)OCO2
inactive: NCI-H23 lung 103% | NCI-H226 lung 103% | NCI-H322M lung 107% | HOP-62 NSCLC 102% | NCI-H460 lung 106% | HOP-92 NSCLC 108% | NCI-H522 lung 103% | A549/ATCC NSCLC 100% | 786-0 renal 107% | COLO 205 colon 103%

O=C(CC1(O)C(=O)N(Cc2ccccc2)c2ccccc21)c1ccc(C(=O)NCC2CCC3(CC2)OOC2(CCCCC2)OO3)cc1 (stereo not given)
active: NCI-H23 lung -72.2% | NCI-H226 lung -34.8% | HOP-62 NSCLC -48.2% | NCI-H460 lung -51.4% | HOP-92 NSCLC -72% | NCI-H522 lung -28% | A549/ATCC NSCLC -53.6% | 786-0 renal -73.1% | COLO 205 colon -52.9%
inactive: NCI-H322M lung 65.2%

CC1[C@H](C)OC(=O)CC(O)CC(O)CC(O)CCC(O)C(O)C[C@]2(O)CC(O)C(C(=O)O)C(CC(OC3O[C@H](C)[C@@H](O)[C@H](N)[C@@H]3O)/C=C/C=C/C=C/C=C/CC/C=C/C=C/[C@H](C)[C@H]1O)O2 (stereo not given in full)
inactive: NCI-H23 lung 90.8% | NCI-H226 lung 99.1% | NCI-H322M lung 105% | HOP-62 NSCLC 105% | NCI-H460 lung 103% | HOP-92 NSCLC 101% | NCI-H522 lung 114% | A549/ATCC NSCLC 97.8% | 786-0 renal 105% | COLO 205 colon 93.7%

COc1ccc(N(CC(=O)NCCC[Te]c2ccccc2)C(=O)CCSC2=C(C)C(=O)c3ccccc3C2=O)cc1
active: NCI-H23 lung -49.3% | NCI-H226 lung -54.8% | NCI-H322M lung 2.85% | HOP-62 NSCLC -46.4% | NCI-H460 lung -73.5% | HOP-92 NSCLC -49.8% | NCI-H522 lung -41.2% | A549/ATCC NSCLC -52.4% | 786-0 renal -22.1% | COLO 205 colon -97.9%

CO[C@H]1CC[C@@]2(C)C(=CC[C@@H]3[C@@H]2CC[C@]2(C)C(=O)C(=O)C[C@@H]32)C1
inactive: NCI-H23 lung 99.5% | NCI-H226 lung 96.1% | NCI-H322M lung 120% | HOP-62 NSCLC 106% | NCI-H460 lung 102% | HOP-92 NSCLC 83.7% | NCI-H522 lung 98% | A549/ATCC NSCLC 111% | 786-0 renal 107% | COLO 205 colon 118%

Brc1ccc2c(c1)c(-c1nc(-c3c[nH]c4ncccc34)cs1)cn2CCN1CCOCC1
inactive: NCI-H23 lung 71.8% | NCI-H226 lung 60.2% | NCI-H322M lung 72.1% | HOP-62 NSCLC 60.4% | NCI-H460 lung 63.2% | HOP-92 NSCLC 52.2% | NCI-H522 lung 76.1% | A549/ATCC NSCLC 61.7% | 786-0 renal 67.5% | COLO 205 colon 64.3%

C[C@]12CC[C@@H]3c4ccc(Oc5nc(N6CC6)nc(N6CC6)n5)cc4CC[C@H]3[C@@H]1CCC2=O
inactive: NCI-H23 lung 31.6% | NCI-H226 lung 48.7% | NCI-H322M lung 44.2% | HOP-62 NSCLC 11.7% | HOP-92 NSCLC 104% | NCI-H522 lung 31.5% | A549/ATCC NSCLC 24.9% | 786-0 renal 32.4% | COLO 205 colon 32.5%
active: NCI-H460 lung -33.8%

— PubChem BioAssay (NCI)
